# Numbering of substitutions follows the chain as printed.
# Molecular target: HOXB4 (Homo sapiens, UniProt P17483 148-234)
# Assay: PBM; 200 nM protein, PBS
# Details: dsDNA, one strand shown
# Chain of HOXB4 (P17483 148-234): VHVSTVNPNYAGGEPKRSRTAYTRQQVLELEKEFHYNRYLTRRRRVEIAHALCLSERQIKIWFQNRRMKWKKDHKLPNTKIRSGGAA
row,Sequence,binding signal
1,TAATGACA,"13 upbm affinity estimate (log intensity, higher = more binding, comparable within an allelic series)"
2,CGCCGGGC,"7.64 upbm affinity estimate (log intensity, higher = more binding, comparable within an allelic series)"
3,CTGGCGGC,"7.3 upbm affinity estimate (log intensity, higher = more binding, comparable within an allelic series)"
4,ACCTCTCG,"7.54 upbm affinity estimate (log intensity, higher = more binding, comparable within an allelic series)"
5,CCAGGCAG,"7.62 upbm affinity estimate (log intensity, higher = more binding, comparable within an allelic series)"
6,TCCCAGGA,"7.82 upbm affinity estimate (log intensity, higher = more binding, comparable within an allelic series)"
7,ATTAATCA,"13.2 upbm affinity estimate (log intensity, higher = more binding, comparable within an allelic series)"
8,TAATGATA,"13.4 upbm affinity estimate (log intensity, higher = more binding, comparable within an allelic series)"
9,ACCGCCGG,"7.71 upbm affinity estimate (log intensity, higher = more binding, comparable within an allelic series)"
10,AGGGGGGG,"7.37 upbm affinity estimate (log intensity, higher = more binding, comparable within an allelic series)"
11,TTAATGAA,"13 upbm affinity estimate (log intensity, higher = more binding, comparable within an allelic series)"
12,CCGGACCA,"7.72 upbm affinity estimate (log intensity, higher = more binding, comparable within an allelic series)"
13,ATCATTAC,"13.1 upbm affinity estimate (log intensity, higher = more binding, comparable within an allelic series)"
14,CGCCGAAG,"7.84 upbm affinity estimate (log intensity, higher = more binding, comparable within an allelic series)"
15,CCTAATGA,"13 upbm affinity estimate (log intensity, higher = more binding, comparable within an allelic series)"
16,CGTGGCGC,"7.6 upbm affinity estimate (log intensity, higher = more binding, comparable within an allelic series)"
17,CGGGGGTC,"7.85 upbm affinity estimate (log intensity, higher = more binding, comparable within an allelic series)"
18,CAGACCCC,"7.56 upbm affinity estimate (log intensity, higher = more binding, comparable within an allelic series)"
19,ATAATGAT,"13.2 upbm affinity estimate (log intensity, higher = more binding, comparable within an allelic series)"
20,GGTAATGA,"12.9 upbm affinity estimate (log intensity, higher = more binding, comparable within an allelic series)"

row,Sequence,binding signal
1,CATAATGA,"13 upbm affinity estimate (log intensity, higher = more binding, comparable within an allelic series)"
2,GTGGGGGA,"7.95 upbm affinity estimate (log intensity, higher = more binding, comparable within an allelic series)"
3,CATCATTA,"13.4 upbm affinity estimate (log intensity, higher = more binding, comparable within an allelic series)"
4,ACCCGTGG,"7.52 upbm affinity estimate (log intensity, higher = more binding, comparable within an allelic series)"
5,ATTTGAAC,"9.93 upbm affinity estimate (log intensity, higher = more binding, comparable within an allelic series)"
6,TATAATGA,"13 upbm affinity estimate (log intensity, higher = more binding, comparable within an allelic series)"
7,ATAATGAC,"12.9 upbm affinity estimate (log intensity, higher = more binding, comparable within an allelic series)"
8,CGGCGGTC,"7.42 upbm affinity estimate (log intensity, higher = more binding, comparable within an allelic series)"
9,CCTACCGC,"7.61 upbm affinity estimate (log intensity, higher = more binding, comparable within an allelic series)"
10,GATAATGA,"13.1 upbm affinity estimate (log intensity, higher = more binding, comparable within an allelic series)"
11,GGCCCCCA,"7.76 upbm affinity estimate (log intensity, higher = more binding, comparable within an allelic series)"
12,CGGCAGAG,"7.39 upbm affinity estimate (log intensity, higher = more binding, comparable within an allelic series)"
13,TATTTAAA,"11.2 upbm affinity estimate (log intensity, higher = more binding, comparable within an allelic series)"
14,CGGGCTTC,"7.22 upbm affinity estimate (log intensity, higher = more binding, comparable within an allelic series)"
15,ACCGTGGG,"7.69 upbm affinity estimate (log intensity, higher = more binding, comparable within an allelic series)"
16,ACCGTGCC,"7.42 upbm affinity estimate (log intensity, higher = more binding, comparable within an allelic series)"
17,CCCTTGCG,"7.39 upbm affinity estimate (log intensity, higher = more binding, comparable within an allelic series)"
18,CAGGCCCC,"7.68 upbm affinity estimate (log intensity, higher = more binding, comparable within an allelic series)"
19,ATTCATTA,"13.1 upbm affinity estimate (log intensity, higher = more binding, comparable within an allelic series)"
20,CGAGGCAC,"7.73 upbm affinity estimate (log intensity, higher = more binding, comparable within an allelic series)"

# Molecular target: HOXA4 (Homo sapiens, UniProt Q00056 201-287, W262R)
# Assay: PBM; 200 nM protein, PBS
# Details: dsDNA, one strand shown
# Chain of HOXA4 (Q00056 201-287 W262R): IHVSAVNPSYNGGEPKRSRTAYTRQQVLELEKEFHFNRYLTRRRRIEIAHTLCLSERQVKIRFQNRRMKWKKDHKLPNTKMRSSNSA
row,Sequence,binding signal
1,TAATGACA,"10.6 upbm affinity estimate (log intensity, higher = more binding, comparable within an allelic series)"
2,CGCCGGGC,"9.72 upbm affinity estimate (log intensity, higher = more binding, comparable within an allelic series)"
3,CTGGCGGC,"9.71 upbm affinity estimate (log intensity, higher = more binding, comparable within an allelic series)"
4,ACCTCTCG,"9.8 upbm affinity estimate (log intensity, higher = more binding, comparable within an allelic series)"
5,CCAGGCAG,"9.9 upbm affinity estimate (log intensity, higher = more binding, comparable within an allelic series)"
6,ATTAATCA,"10.6 upbm affinity estimate (log intensity, higher = more binding, comparable within an allelic series)"
7,TAATGATA,"10.5 upbm affinity estimate (log intensity, higher = more binding, comparable within an allelic series)"
8,ACCGCCGG,"9.74 upbm affinity estimate (log intensity, higher = more binding, comparable within an allelic series)"
9,TTAATGAA,"10.7 upbm affinity estimate (log intensity, higher = more binding, comparable within an allelic series)"
10,ATCATTAC,"10.4 upbm affinity estimate (log intensity, higher = more binding, comparable within an allelic series)"
11,CCTAATGA,"10.5 upbm affinity estimate (log intensity, higher = more binding, comparable within an allelic series)"
12,ATAATGAT,"10.6 upbm affinity estimate (log intensity, higher = more binding, comparable within an allelic series)"
13,GGTAATGA,"10.4 upbm affinity estimate (log intensity, higher = more binding, comparable within an allelic series)"
14,CATAATGA,"10.6 upbm affinity estimate (log intensity, higher = more binding, comparable within an allelic series)"
15,CATCATTA,"10.8 upbm affinity estimate (log intensity, higher = more binding, comparable within an allelic series)"
16,ACCCGTGG,"9.91 upbm affinity estimate (log intensity, higher = more binding, comparable within an allelic series)"
17,TATAATGA,"10.5 upbm affinity estimate (log intensity, higher = more binding, comparable within an allelic series)"
18,ATAATGAC,"10.4 upbm affinity estimate (log intensity, higher = more binding, comparable within an allelic series)"
19,CGGCGGTC,"9.72 upbm affinity estimate (log intensity, higher = more binding, comparable within an allelic series)"
20,GATAATGA,"10.7 upbm affinity estimate (log intensity, higher = more binding, comparable within an allelic series)"
21,GGCCCCCA,"9.68 upbm affinity estimate (log intensity, higher = more binding, comparable within an allelic series)"
22,TATTTAAA,"10.5 upbm affinity estimate (log intensity, higher = more binding, comparable within an allelic series)"
23,CGGGCTTC,"9.75 upbm affinity estimate (log intensity, higher = more binding, comparable within an allelic series)"
24,CCCTTGCG,"9.76 upbm affinity estimate (log intensity, higher = more binding, comparable within an allelic series)"
25,CAGGCCCC,"9.66 upbm affinity estimate (log intensity, higher = more binding, comparable within an allelic series)"
26,ATTCATTA,"10.5 upbm affinity estimate (log intensity, higher = more binding, comparable within an allelic series)"

# Molecular target: HOXC9 (Homo sapiens, UniProt P31274 178-260, K195R)
# Assay: PBM; 200 nM protein, PBS
# Details: dsDNA, one strand shown
# Chain of HOXC9 (P31274 178-260 K195R): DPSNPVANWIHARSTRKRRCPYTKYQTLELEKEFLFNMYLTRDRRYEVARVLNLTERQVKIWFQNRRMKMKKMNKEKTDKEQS
row,Sequence,binding signal
1,TCCCAGGA,"9.51 upbm affinity estimate (log intensity, higher = more binding, comparable within an allelic series)"
2,AGGGGGGG,"9.2 upbm affinity estimate (log intensity, higher = more binding, comparable within an allelic series)"
3,CCGGACCA,"9.48 upbm affinity estimate (log intensity, higher = more binding, comparable within an allelic series)"
4,CGCCGAAG,"9.52 upbm affinity estimate (log intensity, higher = more binding, comparable within an allelic series)"
5,CGTGGCGC,"9.49 upbm affinity estimate (log intensity, higher = more binding, comparable within an allelic series)"
6,CGGGGGTC,"9.59 upbm affinity estimate (log intensity, higher = more binding, comparable within an allelic series)"
7,ATTTGAAC,"10.9 upbm affinity estimate (log intensity, higher = more binding, comparable within an allelic series)"
8,CCTACCGC,"9.66 upbm affinity estimate (log intensity, higher = more binding, comparable within an allelic series)"
9,CGAGGCAC,"9.69 upbm affinity estimate (log intensity, higher = more binding, comparable within an allelic series)"

# Molecular target: HOXA7 (Homo sapiens, UniProt P31268 116-202)
# Assay: PBM; 200 nM protein, PBS
# Details: dsDNA, one strand shown
# Chain of HOXA7 (P31268 116-202): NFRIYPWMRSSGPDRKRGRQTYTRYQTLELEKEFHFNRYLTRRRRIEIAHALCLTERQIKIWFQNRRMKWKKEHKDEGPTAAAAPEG
row,Sequence,binding signal
1,TAATGACA,"11.2 upbm affinity estimate (log intensity, higher = more binding, comparable within an allelic series)"
2,CTGGCGGC,"8.57 upbm affinity estimate (log intensity, higher = more binding, comparable within an allelic series)"
3,CAGACCCC,"8.69 upbm affinity estimate (log intensity, higher = more binding, comparable within an allelic series)"
4,GTGGGGGA,"8.47 upbm affinity estimate (log intensity, higher = more binding, comparable within an allelic series)"
5,ATAATGAC,"11.2 upbm affinity estimate (log intensity, higher = more binding, comparable within an allelic series)"
6,CGGCAGAG,"8.53 upbm affinity estimate (log intensity, higher = more binding, comparable within an allelic series)"
7,ACCGTGGG,"8.39 upbm affinity estimate (log intensity, higher = more binding, comparable within an allelic series)"
8,ACCGTGCC,"8.5 upbm affinity estimate (log intensity, higher = more binding, comparable within an allelic series)"

# Molecular target: ALX4 (Homo sapiens, UniProt Q9H161 200-286)
# Assay: PBM; 200 nM protein, PBS
# Details: dsDNA, one strand shown
# Chain of ALX4 (Q9H161 200-286): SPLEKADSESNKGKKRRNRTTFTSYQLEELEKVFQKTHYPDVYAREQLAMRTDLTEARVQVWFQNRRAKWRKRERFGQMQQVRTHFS
row,Sequence,binding signal
1,ATTAATCA,"13.7 upbm affinity estimate (log intensity, higher = more binding, comparable within an allelic series)"
2,GATAATGA,"12.7 upbm affinity estimate (log intensity, higher = more binding, comparable within an allelic series)"
3,CCCTTGCG,"7.92 upbm affinity estimate (log intensity, higher = more binding, comparable within an allelic series)"

# Molecular target: T1, PAX4 (Homo sapiens, UniProt O43316 9-242, R200K)
# T1 sequence: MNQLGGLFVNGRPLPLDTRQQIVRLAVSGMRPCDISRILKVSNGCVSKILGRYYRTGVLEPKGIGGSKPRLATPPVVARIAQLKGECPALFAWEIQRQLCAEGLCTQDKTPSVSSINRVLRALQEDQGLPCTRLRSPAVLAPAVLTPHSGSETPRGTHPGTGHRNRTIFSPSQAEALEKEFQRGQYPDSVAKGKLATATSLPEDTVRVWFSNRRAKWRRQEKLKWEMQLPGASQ
# Assay: PBM; 200 nM protein, PBS
# Details: dsDNA, one strand shown
row,Sequence,binding signal
1,ATTAATCA,"11.6 upbm affinity estimate (log intensity, higher = more binding, comparable within an allelic series)"
2,AGGGGGGG,"9.12 upbm affinity estimate (log intensity, higher = more binding, comparable within an allelic series)"
3,GTGGGGGA,"9.34 upbm affinity estimate (log intensity, higher = more binding, comparable within an allelic series)"
4,GATAATGA,"11.2 upbm affinity estimate (log intensity, higher = more binding, comparable within an allelic series)"
5,CGGGCTTC,"9.13 upbm affinity estimate (log intensity, higher = more binding, comparable within an allelic series)"

# Molecular target: T2, PAX4 (Homo sapiens, UniProt O43316 9-242)
# T2 sequence: T1 sequence with K192R
# Assay: PBM; 200 nM protein, PBS
# Details: dsDNA, one strand shown
row,Sequence,binding signal
1,AGGGGGGG,"9.16 upbm affinity estimate (log intensity, higher = more binding, comparable within an allelic series)"
2,GTGGGGGA,"9.25 upbm affinity estimate (log intensity, higher = more binding, comparable within an allelic series)"

# From publication PMC11006913
